According to PubChem BioAssay AID493011 (Sanford-Burnham Center for Chemical Genomics, 2011):
Out of some 330,000 compounds screened, about 1,400 (0.42%) were called active. This is one part of a sample in which actives are shown more often than they occur.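 The calls were made as follows: active = at least 40% inhibition at 20 µM here, with at most 30% in a related deaminase screen; inactive = the rest.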

target: DNA dC->dU-editing enzyme APOBEC-3A (Homo sapiens) (UniProt P31941); test: blockers of A3A cytidine deamination on DNA – biochemical, FAM/TAMRA oligo cleavage fluorescence, selectivity assay for APOBEC3G inhibitor project, primary screen (AID 493011); details: recombinant A3A, FAM/TAMRA ssDNA deamination fluorescence; at 20 µM; stronger effect = higher value;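 also: plate controls were A3A with DMSO for no effect and wells lacking A3A enzyme for full effect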
Sequence (P31941 whole entry, looked up): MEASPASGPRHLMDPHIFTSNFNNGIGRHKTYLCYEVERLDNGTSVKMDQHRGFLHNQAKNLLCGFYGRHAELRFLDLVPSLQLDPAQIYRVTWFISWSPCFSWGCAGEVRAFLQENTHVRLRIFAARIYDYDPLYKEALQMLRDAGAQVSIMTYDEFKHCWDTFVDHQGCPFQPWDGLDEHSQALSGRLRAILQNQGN

SMILES | inhibition
O=C(O)CCn1cc(C=C2C(=O)NC(=S)NC2=O)c(-c2cccc(Br)c2)n1 | 40.8% (active)
CC[N+]1(C)CCCC(OC(=O)C(O)(c2ccccc2)c2ccccc2)C1 (stereo not given) | -0.37% (inactive)
CCN(CC)CCOC(=O)c1cc2cc(COC)ccc2o1 | 75.9% (active)
CC(=C1C(=O)c2ccccc2C1=O)N1CCN(CCN=Cc2c(O)n(C)c(=O)n(C)c2=O)CC1 | 1.68% (inactive)
COC(=O)C1=C(c2cccc(OCc3ccccc3)c2)C[C@@H]2CC[C@H]1N2C(=O)NNCc1ccccc1 | -3.97% (inactive)
O=C(c1cc(S(=O)(=O)N2CCOCC2)ccc1F)N1CCC2(CC1)OCCO2 | 4.32% (inactive)
CNC(=O)O/N=C(\N)Cc1csc2ccccc12 | 1.51% (inactive)
COc1cc(OC)cc(C2(C#N)CCN(C)CC2)c1 | 3.94% (inactive)
CC(=NC1CCN(Cc2ccccc2)CC1)c1c(O)n(C)c(=O)n(C)c1=O | 1.55% (inactive)
CN(C)c1nc(N(C)C)nc(N(C#N)CCCl)n1 | -2.95% (inactive)
